Screens as filed in PubChem.
Only some compounds are listed: those with a hit (about 28% of all), similar ones and a draw of the others.
PLK1 inh: blocks human PLK1 kinase activity; P53350; recombinant PLK1 kinase, TR-FRET peptide phosphorylation; 97,000 tested, 0.53% active; inhibition, % at 10 µM;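 active means inhibition of 50% or more in the single-concentration screen; inactive means inhibition below 50%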
PLK1 PBD inh: blocks phosphopeptide binding to human Plk1 polo box domain; Plk1 PBD phosphopeptide binding, fluorescence polarization; AID 693; 97,000 tested, 0.13% active; inhibition, %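 (tested at about 20 µM)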; P53350; in the data active means inhibition above about 34%, passing the limit was not always enough
CYP2C19 inh: inhibitors of human CYP2C19 | P33261 | CYP2C19 Supersomes, luciferin-H EGE luminescence, 30 min | inhibition, % at 5 µM | 96,000 tested, 21% active | AID 778;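 active means CYP2C19 inhibition above a set limit at 5 µM in the primary screen, cut at about 50% in these data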
CYP2C19 activ: activators of human cytochrome P450 2C19; recombinant CYP2C19, luciferin-H EGE luminescence; stronger effect = higher value; 0 = fully inhibited enzyme, 1 = untreated enzyme; activation factor at 5 µM; 96,000 tested, under 10 active;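 active means activation factor of at least 2 at 5 µM in the primary screen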
CYP2C9 inhib: blocks human cytochrome P450 2C9; P11712; CYP2C9 Supersomes, luciferin-H conversion, luminescence; inhibition, % at 5 µM; 96,000 tested, 20% active;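 active means blocking of liver enzyme CYP2C9 beyond about 50% at 5 µM, limit read from the data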
Target sequence (P11712 whole entry, looked up): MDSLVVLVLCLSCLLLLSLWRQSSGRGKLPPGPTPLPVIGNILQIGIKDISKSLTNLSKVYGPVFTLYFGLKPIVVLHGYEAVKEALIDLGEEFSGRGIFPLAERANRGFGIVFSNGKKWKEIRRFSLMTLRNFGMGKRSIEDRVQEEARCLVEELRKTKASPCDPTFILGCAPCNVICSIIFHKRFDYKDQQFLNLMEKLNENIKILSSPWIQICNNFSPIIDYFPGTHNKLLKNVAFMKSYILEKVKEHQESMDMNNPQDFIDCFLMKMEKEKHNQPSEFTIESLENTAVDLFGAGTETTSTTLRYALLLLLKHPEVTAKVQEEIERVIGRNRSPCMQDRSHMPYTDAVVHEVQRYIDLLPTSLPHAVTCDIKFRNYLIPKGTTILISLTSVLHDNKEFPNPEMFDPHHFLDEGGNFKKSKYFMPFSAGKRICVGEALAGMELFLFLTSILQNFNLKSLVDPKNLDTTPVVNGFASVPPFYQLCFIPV
CYP2C9 act: increases human cytochrome P450 2C9 activity; recombinant CYP2C9, luciferin-H conversion, luminescence; stronger effect = higher value; factor 1 = untreated enzyme, 0 = blocked; activation factor at 5 µM; 96,000 tested, 1.4% active; P11712;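 active means activation factor of 2 or more for CYP2C9 at a 5 µM dose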
Of the large screens only hits and unclear results are named; the others gave an inactive call.

COc1ccccc1C(=O)Oc1cc(N)n(S(=O)(=O)c2ccc(C)cc2)n1	CYP2C9 inhib 80.9
O=C(COC(=O)Cc1cn2ccsc2n1)NCc1ccc2c(c1)OCO2	none
CCCn1nnnc1SCC(=O)NCc1ccc(OC)cc1	none (no result: PLK1 inh, PLK1 PBD inh)
Fc1ccc2c(c1)C1C=CCC1C(c1cc3c(cc1Br)OCO3)N2 (stereo not given)	CYP2C9 inhib 69
NCCc1nnc(SCc2c(F)cccc2Cl)o1	CYP2C19 inh 62, CYP2C9 inhib 53
CCOc1ccc(NC(=O)C2=C(C)C(=O)OC23CCC(C)CC3)cc1 (stereo not given)	CYP2C19 inh 89.7, CYP2C9 inhib 69.3
Cc1ccc(OCCCn2c(=O)sc3ccccc32)cc1	none
O=C1c2ccccc2-c2onc3ccc(NCc4ccco4)c1c23	CYP2C19 inh 55.2, CYP2C9 inhib 87.9 (no result: PLK1 inh, PLK1 PBD inh)
CCOC(=O)c1c(-c2ccccc2)csc1NC(=O)c1ccc(N2C(=O)CCC2=O)cc1	CYP2C9 inhib 50.2
CCCN1CCN(C(=O)CN2C(=O)CC(C)(C)S(=O)(=O)c3ccccc32)CC1	none
COc1ccc(CNC(=O)C(c2ccco2)N(Cc2cccs2)C(=O)Cc2cccs2)cc1 (stereo not given)	none
Cc1sc(N/N=C/C=C/c2ccccc2)nc1-c1ccccc1	none
Cc1cc(OCC(=O)N2CCOCC2)ccc1NC(=O)C1CCCCC1	none (no result: PLK1 inh, PLK1 PBD inh)
COCCNC(=S)NNC(=O)c1ccco1	none
Cc1ccc2nc(-c3cccc(NC(=O)c4ccc5c(c4)OCCO5)c3)oc2c1	CYP2C19 inh 64, CYP2C9 inhib 87
CS(=O)(=O)N(CC(=O)Nc1ccc2c(c1)OCO2)Cc1ccccc1	CYP2C19 inh 70.1
O=C(NC1CC2CCC(C1)N2Cc1nnnn1Cc1ccco1)NC12CC3CC(CC(C3)C1)C2 (stereo not given)	CYP2C19 inh 71, CYP2C9 inhib 54 (no result: PLK1 inh, PLK1 PBD inh)
CCCOc1ccc(N2C(=O)CC(N(C(=O)c3ccco3)c3ccc(OCCC)cc3)C2=O)cc1 (stereo not given)	none
O=C(NCC(=O)N(c1ccc(F)cc1)C(C(=O)NCC1CCCO1)c1ccccc1)c1ccco1 (stereo not given)	none
Cc1noc(/C=C/NCc2cccnc2)c1S(=O)(=O)N(C)CC(=O)N1CCc2ccccc21	CYP2C9 inhib 78
Cc1ccc2nc3sc(C(=O)N4CCCc5ccccc54)c(N)c3cc2c1	CYP2C19 inh 87, CYP2C9 inhib 92
COc1ccc(CCC(C)NC2C3CC4CC(C3)CC2C4)cc1 (stereo not given)	none
CCCn1cc(SCC(=O)Nc2nnc(C)s2)c2ccccc21	CYP2C9 inhib 63.0 (no result: PLK1 inh, PLK1 PBD inh)
O=C(COC(=O)c1n[nH]c(=O)c2ccccc12)c1ccc(Cl)cc1	none
CCOC(=O)CSc1nc2ccccc2c(=O)n1CCN1CCOCC1	none (no result: CYP2C19 inh, CYP2C19 activ, CYP2C9 inhib, CYP2C9 act)
CCN(CC)c1nc(N)c2c(N)n(-c3ccccc3C)c(=S)c(C#N)c2c1C#N	none
CCOC(=O)c1cnc(-n2nc(C)cc2C)nc1NCc1ccccc1	CYP2C9 inhib 68
Cc1noc(/C=C/N(C)C)c1S(=O)(=O)N(C)CC(=O)N1CCc2ccccc21	none
CCn1c(SCC(=O)O)nnc1-c1cc2c(C)nn(-c3ccccc3)c2s1	none
COC(=O)CSc1nnc(-c2ccccc2O)n1-c1ccc(C)cc1	CYP2C19 inh 57
COc1cc(CNC2CCCC2)cc(Cl)c1OCc1ccc(F)cc1	CYP2C19 inh 95
CCc1nnc(NC(=O)CSc2nnc(-c3ccoc3C)n2-c2cccc(C)c2)s1	CYP2C9 inhib 54
COc1ccccc1-n1c(C)cc(SC)c(C(C)=O)c1=S	none
O=C(Nc1ccc2nsnc2c1)c1cccs1	CYP2C19 inh 55
O=C(CCSCc1ccccc1F)N1CCN(c2ccccn2)CC1	CYP2C19 inh 50, CYP2C9 inhib 77 (no result: PLK1 inh, PLK1 PBD inh)
COc1cc2c(cc1OC)C(c1cc3cc4c(cc3[nH]c1=O)OCO4)N(C(=O)C1CC1)CC2 (stereo not given)	none (no result: CYP2C19 inh, CYP2C19 activ, CYP2C9 inhib, CYP2C9 act)
CC(=O)c1cc(-c2ccccc2)n(CC(=O)N2CCC(N3CCCCC3)CC2)c1C	none
O=C(c1cccn2c(=O)c3cc(Cl)ccc3nc12)N1CCN(Cc2ccc3c(c2)OCO3)CC1	CYP2C19 inh 88, CYP2C9 inhib 97
CC1(C)CC(OC(=O)c2ccco2)CC(C)(C)N1O	none
CCOC(=O)C1CCCN(C(=O)CNS(=O)(=O)c2ccc(Br)s2)C1 (stereo not given)	none (no result: CYP2C19 inh, CYP2C19 activ, CYP2C9 inhib, CYP2C9 act)
Cc1ccc(Nc2nc(N)nc(CN3CCN(C(=O)c4ccco4)CC3)n2)cc1Cl	CYP2C19 inh 77.5, CYP2C9 inhib 84.9
Cc1cccc(-n2c(SCC(=O)Nc3nonc3C)nnc2-c2ccoc2C)c1	CYP2C9 inhib 54
Cc1ccc(S(=O)(=O)N(CC(=O)N2CCN(c3ccccc3F)CC2)C2CCCCC2)cc1	none
CN(C)c1nc(OCCOC(=O)c2ccccc2)nc(N(C)C)n1	CYP2C19 inh 98.6, CYP2C9 inhib 69.5
Clc1ccc(-n2ncc3c(NCCCn4ccnc4)ncnc32)cc1	CYP2C19 inh 94.6, CYP2C9 inhib 92.6
O=C(NCc1ccc(F)cc1)c1cc2ccccn2n1	none (no result: PLK1 inh, PLK1 PBD inh)
O=C(NN1C(=O)c2ccc3c4c(ccc(c24)C1=O)CC3)c1ccc(Br)cc1	CYP2C9 act 3.5
CCOc1ccccc1/C=N/NC(=O)c1ccc(Cn2cc([N+](=O)[O-])cn2)o1	none
C=CCn1c(=O)c2ccccc2n2c(SCC(=O)c3ccccc3)nnc12	CYP2C19 inh 82, CYP2C9 inhib 71
COC(=O)CSc1nnc(-c2ccoc2C)n1-c1ccc(C)cc1	none
CC1CCN(S(=O)(=O)N2CCC(C(=O)NCc3cccs3)CC2)CC1	none
CC(Oc1ccccc1)c1ccnn1S(=O)(=O)c1ccccc1 (stereo not given)	CYP2C9 inhib 63.6
CC1=C(C(=O)NCc2ccccc2)C(c2cccnc2)n2ncnc2N1 (stereo not given)	none
COc1ccc(C)cc1NC(=O)C1CCCN(S(=O)(=O)c2cnc[nH]2)C1 (stereo not given)	CYP2C19 inh 64.2, CYP2C9 inhib 62.1
Cn1c(SCC#N)nnc1-c1ccc2c(c1)OCO2	none (no result: CYP2C19 inh, CYP2C19 activ, CYP2C9 inhib, CYP2C9 act)
COc1cccc(NC(=O)c2ccn(C)n2)c1	none (no result: CYP2C19 inh, CYP2C19 activ, CYP2C9 inhib, CYP2C9 act)
Cc1ccc2[nH]c(=O)c3cc(C(=O)N(CCCOC(C)C)Cc4ccco4)sc3c2c1	CYP2C9 inhib 58
NC(=O)C1CCN(CCC(=O)Nc2ccc3c(c2)CCC3)CC1	none (no result: CYP2C19 inh, CYP2C19 activ, CYP2C9 inhib, CYP2C9 act)
O=C(Cn1nnc2c(cnn2-c2ccccc2)c1=O)N1CCN(c2ccccc2F)CC1	none
CCCCNc1ncnc2c1cnn2-c1ccc(Cl)cc1	CYP2C9 inhib 70.4 (no result: PLK1 inh, PLK1 PBD inh)
Cc1ccc(NC(=O)CSC(N)=O)cc1Cl	none
